PubChem BioAssay (NCATS)
Results filed as inconclusive are left out. Values without a mark were called inactive. Calls of active or inactive are those of the source. The call rests on the fitted dose curve.

Test: VSVG counterscreen qHTS to identify inhibitors of SARS-CoV-2 cell entry (AID 1645847); further: nearly all actives have a fitted effect of over 65% in size
Settings: VSV-G pseudotyped particle entry, luciferase; series mostly up to 57.2 µM; activity change, negative = inhibition: at the top concentration
From the text: Assay Provider: Wei Zheng, Ph.D.
National Center for Advancing Translational Sciences, National Institute of Health, Rockville, MD.
SARS-CoV-2 spike protein, within the viral envelope, mediates viral attachment and infection of host cells. The SARS-CoV-2 spike protein specifically binds to the host receptor ACE2 (Angiotensin-converting enzyme 2). This interaction promotes endocytosis of the viral particle, additional events lead to viral-host cell membrane fusion and release of the viral contents, allowing viral replication.
While SARS-CoV-2 requires BSL-3 facilities for live virus work, pseudotyped partices (PP) that incorporate SARS-CoV-2 spike proteins without replication elements could facilitate studies on viral entry mechanisms in a BSL-2 setting. This PP cell entry assay could also enable screening of small molecule compound libraries in BSL-2 setting to identify inhibitors of SARS-CoV-2 cell entry.
SEQUENCE No. (e.g., 1, 2, 3, etc.); […] (e.g., Cells, Incubation, Reagent, etc.); VALUE and DESCRIPTION.
1. Cells. Seed 1500 HEK293-ACE2 cells (Expi293F with stable expression of human ACE2) in 2 microL/well media (DMEM, 10% FBS, 1x L-glutamine, 1x Pen/Strep, 1 ug/ml puromycin) in white 1536-well assay plates (Greiner #782073).
2. Incubation. Incubate at 37 degrees C with 5% CO2 overnight (~16 h).
3. Compound. Dispense 23 nL/well compounds in DMSO via pin transfer.
4. Incubation. Incubate for 1 h at 37C 5% CO2.
5. Reagent. Dispense 2 microL/well of vesicular stomatitis virus G glycoprotein (VSV-G) pseudotyped particles (PP). [a] PPs are produced with murine leukemia virus pseudo-typing.
6. Centrifugation. […]
7. Incubation. Incubate at for 48 h at 37C 5% CO2
8. Centrifugation. Remove supernatant with gentle centrifugation using a Blue Washer (BlueCat Bio).
9. Reagent. Dispense 4 microL/well of Bright-Glo Luciferase detection reagent (Promega #E2620).
10. Incubation. Incubate for 5 min at room temperature.
11. Detection. Read luminescence signal (ViewLux plate reader, PerkinElmer). Data was normalized with wells containing VSV-G PP as 100%, and wells containing bald PP (no fusion protein) as 0%.
On the % scale 0 is the no-effect control and ±100 the full control effect; potency means the concentration at half of the fitted maximal effect.

Row | SMILES | Potency | activity change, negative = inhibition
1 | CCCCCC(=O)O[C@]1(C(C)=O)CC[C@H]2[C@@H]3CCC4=CC(=O)CC[C@]4(C)[C@H]3CC[C@@]21C | 24.1 µM (active) | 
2 | O=C(CCCN1CCN(c2ccc(F)cc2)CC1)NC1c2ccccc2CSc2ccccc21 (configuration not stated) | 1.71 µM (active) | 
3 | Oc1ccc(Cl)cc1Cc1cc(Cl)ccc1O | 3.83 µM (active) | 
4 | CCCCCCOC(=O)NC(=N)c1ccc(NCc2nc3cc(C(=O)N(CCC(=O)OCC)c4ccccn4)ccc3n2C)cc1 | 4.82 µM (active) | 
5 | CN(C(=O)c1c(O)c2ccccc2n(C)c1=O)c1ccccc1 |  | -8.7%
6 | CN1CCC(=C2c3ccccc3CCc3sccc32)CC1 | 12.1 µM (active) | 
7 | COCCOC(=O)C1=C(C)NC(C)=C(C(=O)OC/C=C/c2ccccc2)C1c1cccc([N+](=O)[O-])c1 (configuration not stated) | 21.5 µM (active) | 
8 | CC1=CC(=O)c2ccccc2C1=O | 6.81 µM (active) | 
9 | O=C(NCC1CN(c2ccc(N3CCOCC3=O)cc2)C(=O)O1)c1ccc(Cl)s1 (configuration not stated) | 1.71 µM (active) | 
10 | CC(C(O)c1ccccc1)N(C)CCOC(c1ccccc1)c1ccccc1 (configuration not stated) | 21.5 µM (active) | 
11 | CCCCCCCCCCCCCCCCC(C(=O)O)C(O)(CC(=O)O)C(=O)O (configuration not stated) |  | -22.3%
12 | C=CC[C@]1(O)CC[C@H]2[C@@H]3CCC4=CC(=O)CCC4=C3C=C[C@@]21C | 17.1 µM (active) | 
13 | CCCCC(CC)COC(=O)C(C#N)=C(c1ccccc1)c1ccccc1 (configuration not stated) | 21.5 µM (active) | 
14 | CCOC(=O)C(C)(C)Oc1ccc(Cl)cc1 | 12.1 µM (active) | 
15 | CN(C)CCOC(c1ccccc1)c1ccc(Br)cc1 (configuration not stated) | 2.71 µM (active) | 
16 | Clc1ccccc1C(c1ccccc1)(c1ccccc1)n1ccnc1 | 19.2 µM (active) | 

Row | SMILES | Potency | activity change, negative = inhibition
17 | COC(=O)C1=C(C)NC(C)=C(C(=O)OC(C)(C)CN(C)CCC(c2ccccc2)c2ccccc2)C1c1cccc([N+](=O)[O-])c1 (configuration not stated) | 21.5 µM (active) | 
18 | O=c1[nH]c(=O)n([C@H]2C[C@H](O)[C@@H](CO)O2)cc1C(F)(F)F | 0.242 µM (active) | 
19 | c1ccc2c(c1)Sc1ccccc1N2CC1CN2CCC1CC2 (configuration not stated) | 0.383 µM (active) | 
20 | CCCSS/C(CCO)=C(\C)N(C=O)Cc1cnc(C)nc1N |  | -5.29%
21 | O=C1NC2CCCCN2C12CCN(CCCN1c3ccccc3CCc3ccc(Cl)cc31)CC2 (configuration not stated) | 21.5 µM (active) | 
22 | O[C@@H](COc1cccc2ncccc12)CN1CCN(C2c3ccccc3[C@@H]3[C@H](c4ccccc42)C3(F)F)CC1 (some centres not stated) | 0.171 µM (active) | 
23 | COC(=O)[C@H]1[C@H]2C[C@@H]3c4[nH]c5cc(OC)ccc5c4CCN3C[C@H]2C[C@@H](OC(=O)/C=C/c2ccc(O)c(OC)c2)[C@@H]1OC | 19.2 µM (active) | 
24 | CCC(=O)C(CCN(C)C)(c1ccccc1)c1ccccc1 | 3.41 µM (active) | 
25 | CCCOc1ccc2nc(NC(=O)OC)[nH]c2c1 | 0.607 µM (active) | 
26 | O=C(Nc1ccccc1)OCC(CN1CCCCC1)OC(=O)Nc1ccccc1 (configuration not stated) |  | 0.829%
27 | CC(=O)c1ccc2c(c1)N(CCCN1CCC(CCO)CC1)c1ccccc1S2 | 7.08 µM (active) | 
28 | CCOC(=O)C1=C(C)NC(C)=C(C(=O)OCC)C1c1ccccc1/C=C/C(=O)OC(C)(C)C | 1.21 µM (active) | 
29 | COC(=O)Nc1nc2ccc(S(=O)c3ccccc3)cc2[nH]1 (configuration not stated) | 24.1 µM (active) | 
30 | CCN(CC)CCOc1ccc(/C(=C(\Cl)c2ccccc2)c2ccccc2)cc1 | 8.57 µM (active) | 
31 | Oc1c(Cl)cc(Cl)cc1Sc1cc(Cl)cc(Cl)c1O | 4.82 µM (active) | 
32 | Clc1ccc(C(OCCN2CCCCC2)c2ccccc2)cc1 (configuration not stated) |  | -25.1%
